TRHR PAM = allosteric enhancers of human TRH receptor. TRHR cells, fluo-8 calcium fluorescence, EC20 TRH enhancement. P34981. enhancement, % at 2 µM. actives 0.66% (n = 360,000). AID 493056; in the data active = enhancement above about 30%; also: 0% is about no effect
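Enhancer read-out: after compound pinning and an initial kinetic agonist-mode read, an EC20 of TRH (10 nM final) was injected and fluo-8 calcium signal (Ex 480/Em 530) followed at 1 s/cycle for 100 cycles in TRHR-expressing cells.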
D1 agonist = activates the human D1 dopamine receptor | P21728 | activation, % at 2 µM | HEK293 T-REx D1 cells, calcium flux, agonist mode | actives 1% (n = 360,000); also: 0% is about no effect
Target sequence (P21728 whole entry, looked up): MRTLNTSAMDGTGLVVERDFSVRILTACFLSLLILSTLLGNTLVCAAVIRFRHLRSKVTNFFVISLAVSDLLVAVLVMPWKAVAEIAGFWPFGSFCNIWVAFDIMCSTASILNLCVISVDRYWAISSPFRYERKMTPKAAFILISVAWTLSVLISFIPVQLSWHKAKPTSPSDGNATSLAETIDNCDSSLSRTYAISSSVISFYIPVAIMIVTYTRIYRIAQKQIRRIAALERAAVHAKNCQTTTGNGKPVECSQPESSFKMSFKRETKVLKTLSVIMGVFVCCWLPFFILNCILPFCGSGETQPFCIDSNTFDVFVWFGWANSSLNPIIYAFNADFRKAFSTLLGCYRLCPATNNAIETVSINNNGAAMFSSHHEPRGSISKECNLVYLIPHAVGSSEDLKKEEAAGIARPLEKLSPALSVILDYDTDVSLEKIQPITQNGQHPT
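Tetracycline-induced HEK293 TREx D1 cells, force-coupled to calcium signalling, were dye-loaded with a no-wash calcium kit. Compound was pin-added after a 10 s baseline. Fluorescence was read kinetically at 1 cycle/s for 180 s, with calcium rises flagged as agonism.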
TRHR ag = activates the human TRH receptor. P34981. TRHR cells, calcium flux fluo-8, FDSS agonist mode. activation, % at 2 µM. actives 0.18% (n = 360,000). AID 493084; also: 0% is about no effect
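TRHR-expressing cells loaded with fluo-8 calcium dye; 23 nL library compound pin-transferred, kinetic FDSS fluorescence (Ex 480/Em 530) recorded about 180 s for agonist-induced calcium release, before a 10 nM TRH EC20 addition for potentiator mode.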
D1 antag = human D1 dopamine receptor antagonism; AID 504652; activity change, negative = inhibition, % at 10 µM; actives 3.2% (n = 360,000); HEK293 TREx D1 cells, calcium flux, dopamine EC80; hits give low values; in the data active = activity change below about -30%; also: % is scaled to controls: 0 for no effect and ±100 for the full control effect
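Using tetracycline-induced force-coupled D1 Hek293 cells and a calcium dye, signals were followed for 180 s after compound, then for 180 s after EC80 dopamine, to detect inhibitors.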
D1 PAM = human D1 dopamine receptor positive modulation | P21728 | HEK293 TREx D1 cells, calcium flux, dopamine EC20 potentiation | potentiation, % at 10 µM | actives 0.036% (n = 360,000) | AID 504651; in the data active = potentiation above about 30%; also: 0% is about no effect
An asterisk follows results filed as active; ! = a repeat was not active. Sampled rows, rich in hits. Any-hit rate of the full collection: about 4.7%. Rule as the data show it, unless noted: active = activation above about 30%; inactive = the rest.

For Cc1ccc(C(=O)Nc2ccc(-n3c(C)nc4ccccc4c3=O)cc2)cc1[N+](=O)[O-] the results were TRHR PAM 3.4, D1 agonist 17.8, TRHR ag -0.3 and D1 PAM 2.1.
`CCOC(=O)C1=C(CN2CC(C)CC(C)C2)NC(=O)NC1c1ccc2c(c1)OCO2` (centres undefined) gave TRHR PAM 9.6, D1 agonist 30.8*, TRHR ag 0.1, D1 antag 19.9 and D1 PAM -1.9.
Screening Cc1nnc(NC(=O)CSc2nnc(Cc3cccn3C)n2C)s1 returned TRHR PAM 10.4, D1 agonist 1.7, TRHR ag -0.5, D1 antag -37.4* and D1 PAM 10.8.
NC(=O)CN1C(=O)NC2(CCOc3ccccc32)C1=O (centres undefined) was read as TRHR PAM 7.5, D1 agonist -1.6, TRHR ag 1.6, D1 antag -74.6* and D1 PAM 5.2.
For O=C1C2C3C=CC(C3)C2C(=O)N1c1ccc(Cc2ccncc2)cc1 (centres undefined) the results were TRHR PAM 4.6, D1 agonist 22.5, TRHR ag 1.1, D1 antag -2.7 and D1 PAM -8.4.
`O[C@@H]1[C@@H](O)C=C2CCN3Cc4cc5c(cc4[C@H]1C23)OCO5` (some centres undefined) gave TRHR PAM 3.4, D1 agonist -0.2, TRHR ag -1.7, D1 antag -11.0 and D1 PAM -3.5.
Screening CCC(C)NC(=O)C1CCC(CNS(=O)(=O)c2ccc3c(c2)CC(C)N3C(=O)C2CC2)CC1 (centres undefined) returned TRHR PAM 1.7, D1 agonist 5.2, TRHR ag -0.3, D1 antag 2.3 and D1 PAM -2.2.
Screening COc1ccc(CCNC(=O)CN(c2cc([N+](=O)[O-])ccc2OC)S(C)(=O)=O)cc1OC returned TRHR PAM 32.4*, D1 agonist 2.3, TRHR ag 0.8, D1 antag 4.4 and D1 PAM -5.3.
For COc1ccc(CNC(=O)Cc2coc3ccc(C)cc23)cc1 the results were TRHR PAM 0.6, D1 agonist 6.2, TRHR ag -1.2, D1 antag -34.7* and D1 PAM -3.1.
Screening CC(=O)Nc1ccc(C2=CC(=O)C[C@H](c3ccc(Cl)cc3)C2)cc1 returned TRHR PAM 1.1, D1 agonist 1.4, TRHR ag 0.2, D1 antag -52.9* and D1 PAM -6.3.
CC(=O)c1c(C)n(CC(=O)NCc2ccco2)c2ccccc12 was read as TRHR PAM 35.1*, D1 agonist 0.8, TRHR ag -0.2, D1 antag 8.6 and D1 PAM -3.5.
Cc1cc(N2CCOCC2)nc2ccc(NC(=O)CCC(=O)N3CCN(c4ccc(F)cc4)CC3)cc12 was read as TRHR PAM -0.9, D1 agonist -1.0, TRHR ag 0.9, D1 antag -10.6 and D1 PAM 3.1.
COc1cc2cncc(Cc3ccc(Cl)cc3)c2cc1OC was read as TRHR PAM 1.4, D1 agonist 5.2, TRHR ag -0.3, D1 antag -44.8* and D1 PAM 0.1.
For COc1ccc(CCNC(=O)Cn2c(=O)c3sccc3n(CC(=O)Nc3cccc(C(F)(F)F)c3)c2=O)cc1OC the results were TRHR PAM -12.8, D1 agonist 0.6, TRHR ag -0.5, D1 antag -14.1 and D1 PAM 0.7.
Screening N#Cc1c(-c2ccco2)nc(SCC(=O)Nc2cccc(Cl)c2)[nH]c1=O returned TRHR PAM -1.6, D1 agonist 5.4, TRHR ag -0.6, D1 antag 17.6 and D1 PAM -4.2.
`Cc1cc(C(=O)Nc2ccccc2C(=O)O)ccc1NC(=O)COc1ccccc1Cl` gave TRHR PAM 35.1*, D1 agonist -0.4, TRHR ag -0.9, D1 antag -2.0 and D1 PAM -0.8.
Cc1cc(-c2ccc(C)c(S(=O)(=O)NCCCN3CCN(c4ccccc4F)CC3)c2)on1 was read as TRHR PAM -4.2, D1 agonist 10.0, TRHR ag -0.1, D1 antag -67.4* and D1 PAM -22.3.
`CCOC(=O)c1ccc(NC(=O)Nc2ncc(Cl)cc2Cl)cc1` gave TRHR PAM 2.4, D1 agonist -0.3, TRHR ag -0.7, D1 antag 0.4 and D1 PAM 3.2.
Screening O=C(NCC1CCCO1)C1CC(c2ccc(Cl)c(Cl)c2)=NO1 (centres undefined) returned TRHR PAM 5.7, D1 agonist 14.7, TRHR ag 0.7, D1 antag -32.2* and D1 PAM -11.2.
`COc1c(Cl)cc(C(=O)Nc2ccccc2C(=O)O)cc1Cl` gave TRHR PAM 1.7, D1 agonist 3.3, TRHR ag -0.4, D1 antag -36.9* and D1 PAM 6.1.
`C=C(C)c1cccc(C(C)(C)NC(=O)Nc2ccc(OC)nc2)c1` gave TRHR PAM -3.5, D1 agonist 3.4, TRHR ag 0.6, D1 antag -4.9 and D1 PAM 0.1.
CN1CCN(NC(=O)c2cn(-c3ccccc3)nc2-c2cccc(Br)c2)CC1 was read as TRHR PAM 0.6, D1 agonist 14.1, TRHR ag 0.9, D1 antag -33.4* and D1 PAM -9.6.
CN(CCOc1ccc(Cl)cc1)C(=O)c1cc(S(=O)(=O)N2CCOCC2)ccc1N1CCCC1 was read as TRHR PAM -10.9, D1 agonist 5.0, TRHR ag -0.3 and D1 antag 13.2.
CN(CC(=O)Nc1cc(S(=O)(=O)N2CCCC2)ccc1Cl)Cc1ccc2c(c1)OCO2 was read as TRHR PAM 1.1, D1 agonist 4.1, TRHR ag 0.1, D1 antag -37.1* and D1 PAM -8.1.
Screening COc1cc(/C=C(/C#N)c2nc3ccccc3c(=O)[nH]2)ccc1O returned TRHR PAM 3.2, D1 agonist 34.3*, TRHR ag 10.4, D1 antag -0.4 and D1 PAM -1.0.
COc1cccc(CN(C(=O)c2ccccc2)C2CCS(=O)(=O)C2)c1 (centres undefined) was read as TRHR PAM -6.7, D1 agonist 1.5, TRHR ag -0.2, D1 antag -34.9* and D1 PAM -11.1.
For Cc1ccc(NC(=O)c2cc(N3C(=O)C=CC3=O)ccc2N2CCOCC2)cc1 the results were TRHR PAM 2.1, D1 agonist 3.1, TRHR ag 3.1, D1 antag -23.8 and D1 PAM -1.1.
For COc1ccc(NC(=O)CCS(=O)(=O)c2ccc(OC)cc2)cc1 the results were TRHR PAM 5.5, D1 agonist -0.6, TRHR ag -2.0, D1 antag -41.7* and D1 PAM -11.9.
For NC(=O)CS(=O)(=O)c1nc2ccccc2n1Cc1ccccn1 the results were TRHR PAM -0.5, D1 agonist 0.9, TRHR ag -0.2, D1 antag -38.1* and D1 PAM -3.2.
